Screens: PubChem, National Center for Advancing Translational Sciences (NCATS)
In the library only some 8.7% were active in any assay of this set; here they are far more common.
BAZ2B inh – qHTS Assay for Inhibitors of BAZ2B; AID 504333, 2011; Potency, µM (highest dose often 114 µM), for the others: top-dose activity change, negative = inhibition, hits mostly inhibitors; 4.4% of 360,000 active; Bromodomain adjacent to zinc finger domain protein 2B (Homo sapiens), Q9UIF8; AlphaScreen BAZ2B-H3K14Ac peptide displacement; note: % is set by controls: 0 for no effect and ±100 for the full control effect; nearly all actives have a fitted effect of over 60% in size
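Multi-concentration screen (max 110 uM) measuring displacement of acetylated histone H3 peptide from BAZ2B by AlphaScreen, using 50 nM protein, 50 nM peptide and 10 ug/mL streptavidin donor plus Ni-chelate acceptor beads.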
HP1b binding inh – HTS for Inhibitors of HP1-beta Chromodomain Interactions with Methylated Histone Tails | Chromobox protein homolog 1 (Homo sapiens), P83916 | AlphaScreen HP1-beta / biotin-H3K9me3 peptide binding | Potency, µM (highest dose often 114 µM), for inactives: top-dose activity change, negative = inhibition, most hits filed as inhibitors | 0.56% of 390,000 active | AID 540317, 2011; note: nearly all actives have a fitted effect of over 70% in size
Target sequence (P83916 whole entry, looked up): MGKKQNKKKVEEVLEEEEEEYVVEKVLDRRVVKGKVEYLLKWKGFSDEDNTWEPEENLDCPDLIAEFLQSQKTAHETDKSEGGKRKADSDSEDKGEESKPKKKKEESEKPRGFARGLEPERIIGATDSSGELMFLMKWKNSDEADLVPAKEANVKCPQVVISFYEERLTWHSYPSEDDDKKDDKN
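HP1-beta protein (50 nM final) preincubated 30 min at room temperature with biotinylated H3(1-18)K9me3 peptide (50 nM) in PBS pH 7.4, 0.01% Tween-20, then compound added for 30 min. AlphaScreen streptavidin donor/nickel chelate acceptor beads (10 ug/mL final), 30 min dark, luminescence read.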
G9a block – qHTS Assay for Inhibitors of Histone Lysine Methyltransferase G9a; Histone-lysine N-methyltransferase EHMT2 (Homo sapiens), Q96KQ7; G9a H3K9 monomethylation, AlphaScreen, 2 h; Potency, µM (highest dose often 102 µM), for the others: top-dose activity, negative = inhibition, most hits filed as inhibitors; 8.8% of 350,000 active; AID 504332, 2011; note: % is set by controls: 0 for no effect and ±100 for the full control effect; nearly all actives have a fitted effect of over 75% in size
Target sequence (Q96KQ7 913-1193 limits assumed): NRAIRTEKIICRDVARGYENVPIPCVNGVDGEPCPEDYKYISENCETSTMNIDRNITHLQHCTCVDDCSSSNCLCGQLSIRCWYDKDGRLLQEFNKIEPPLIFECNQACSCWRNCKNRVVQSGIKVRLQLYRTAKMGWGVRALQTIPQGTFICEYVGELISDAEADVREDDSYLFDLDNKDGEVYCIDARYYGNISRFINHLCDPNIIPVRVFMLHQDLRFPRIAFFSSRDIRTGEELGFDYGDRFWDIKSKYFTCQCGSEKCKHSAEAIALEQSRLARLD
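Quantitative HTS format: methyltransferase activity on a biotin-tagged H3K9 peptide is measured by AlphaScreen, using a rabbit anti-monomethyl-H3K9 antibody with streptavidin donor and anti-IgG acceptor beads. Final levels are 20 nM enzyme, 500 nM peptide, 20 uM SAM; 2 h RT.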
JMJD2A Tudor – qHTS Assay for Inhibitors of JMJD2A-Tudor Domain | AlphaScreen JMJD2A-Tudor / H3K4me3 peptide binding | AID 504339, 2011 | 4.4% of 390,000 active | Potency, µM (series often up to 114 µM), for inactives: top-dose activity change, negative = inhibition, hits mostly inhibitors; note: % is set by controls: 0 for no effect and ±100 for the full control effect; nearly all actives have a fitted effect of over 50% in size
Sfp PPTase inh – qHTS Assay for Inhibitors of Bacillus subtilis Sfp phosphopantetheinyl transferase (PPTase); 4'-phosphopantetheinyl transferase ffp (Bacillus subtilis), Q9F4F7; Biochemical Sfp PPTase activity, qHTS; Potency, µM, for the others: largest response in the series, negative = inhibition, usual class: inhibitors; 3.5% of 310,000 active; AID 1490, 2009;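 note: the enzyme is Sfp with the accession as filed and its product quenches rhodamine fluorescence; 0% = enzyme reaction without inhibitor and -100% = no enzyme wells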
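Sfp 15 nM + cpd, 15 min RT; start w/ rhodamine-CoA 5 uM, BHQ-2-YbbR 12.5 uM (final); 50 mM Hepes pH 7.6, 10 mM MgCl2, 0.01% NP-40, 0.01% BSA; read 525/598 nm at 0 and 30 min.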
ALOX12 inh – Primary qHTS assay for inhibitors of human arachidonate 12S-lipoxygenase (ALOX12): Round 2. purified 12hLO, xylenol orange hydroperoxide absorbance. AID 1671190, 2021. 1.1% of 580,000 active. Potency, µM (highest dose often 108 µM), for the others: at the top dose activity change, negative = inhibition, usual class: inhibitors. Polyunsaturated fatty acid lipoxygenase ALOX12 (Homo sapiens), P18054; note: % is set by controls: 0 for no effect and ±100 for the full control effect
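Hydroperoxide product was detected by ferrous iron/xylenol orange as the 573 to 405 nm absorbance ratio. Arachidonic acid at 40 uM (final) was turned over for 30 min at room temperature by 150 nM human 12hLO, pH 7.0 Hepes buffer, after 15 min compound preincubation.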
An asterisk follows results filed as active; ? = inconclusive; nt = no result shown; [ ] = dose if it differs, or a comment. Calls come from the whole dose curve; as a rule, active = well fitted curve in the direction sought with a large enough effect; inconclusive = small, poorly fitted or top-dose-only effect, or another doubt; inactive = no such curve, though single readings can be large; an effect the other way counts as inactive or inconclusive. Potency is the fitted concentration of half-maximal effect.

SMILES	BAZ2B inh	HP1b binding inh	G9a block	JMJD2A Tudor	Sfp PPTase inh	ALOX12 inh
CCC(NC(=O)c1ccc(C)c(NC(=O)C2CC2)c1)c1ncnn1CC (stereo unspecified)	nt	nt	nt	nt	nt	30%
Cc1c(C)n(Cc2ccc(Cl)cc2)c2ccc(C(=O)NCCN3CCOCC3)cc12	45µM*	-8%	?	?	-19%	0%
O=c1c2nccnc2[nH]c(=S)n1Cc1ccccc1	nt	67%	40µM*	-1%	-21%	-28%
CCN(CC)c1ccc(NC(=O)c2c(C)noc2C)cc1	?	15%	28µM*	-27%	-4%	433%
Cn1c(=O)c(-c2cc(Br)ccc2N)nc2ccccc21	-17%	-20%	50µM*	?	-19%	0%
Cc1cccc(CNC(=O)CCCNC(=O)C(C)(C)C)c1	nt	nt	nt	nt	nt	-24%
N#Cc1ccc(OCC(=O)Nc2cc(S(=O)(=O)N3CCOCC3)ccc2N2CCOCC2)cc1	-7%	16%	71µM*	0%	14%	8%
O=[N+]([O-])c1cc(-c2ccc(/C=N/c3nc4ccccn4c3-c3ccco3)o2)ccc1Cl	45µM*	-17%	13µM*	?	?	?
Cc1ccccc1NC(=S)NCCc1c[nH]c2ccccc12	?	-2%[57 µM]	3%[59 µM]	-25%	1%	?
C/C(=N\NC(=O)COc1ccccc1-c1ccccc1)c1ccccn1	56µM*	46%	-8%	10%	10%	13%
Cc1nc2cc(-c3cccs3)nn2c(NCC(C)(C)CN(C)C)c1C	-23%	36%	50µM*	-12%	-3%	0%
C=CCNc1oc(-c2cccc3ccccc23)nc1C#N	?	-17%	?	-7%	-30%	?
O=C(NC(=S)NCCC1=CCCCC1)c1ccc(Br)o1	?	25%	-42%	-19%	17%	?
O=c1c2c(-c3ccc([N+](=O)[O-])cc3)csc2nc2n1CCCCC2	?	?	35µM*	?	-26%	-4%
CN(C)/[N+]([O-])=N/Oc1cc(O/[N+]([O-])=N/N2CCCC2CO)c([N+](=O)[O-])cc1[N+](=O)[O-] (stereo unspecified)	nt	2%	nt	-25%	79µM*	nt
COC(=O)C(Cl)(C(=O)OC)C(OC)(C(=O)OC)C(=O)OC	nt	nt	nt	nt	nt	-18%
COc1ccccc1N1CCN(C(=O)c2ccccc2SCC(=O)NCc2ccco2)CC1	-4%	19%	50µM*	-22%	nt	-27%
CC(=O)Nc1ccc(N2CCCCC2)cc1	-6%	14%	?	-11%	22%	3%
CCCCC(=O)Nc1cccc(NC(=S)NC(=O)C(C)C)c1	1%	5%	28µM*	?	?	-25%
CCOC(=O)c1cc(-c2ccccc2)sc1NC(=O)C(C)C	7%	?	-21%	-21%[57.1 µM]	-2%	-17%
Fc1ccccc1-c1nnc2sc(-c3ccc4ccccc4n3)nn12	nt	nt	nt	nt	nt	-4%
CNC(=S)N/N=C/c1c(Cl)cccc1Cl	6%	25%	3%[59 µM]	0%	-26%	?
Clc1ccccc1-c1noc(CSc2nnc(N3CCOCC3)n2Cc2ccccc2)n1	nt	nt	nt	nt	nt	18%
CCOc1ccc(NC(=S)Nc2cccc3cnccc23)cc1	-14%	-11%	?	-13%	?	-24%
Cc1cc(C)nc(NS(=O)(=O)c2ccc(NC(=S)NC(=O)c3ccco3)cc2)n1	1%	2%	50µM*	-13%	?	-105%
SMILES	BAZ2B inh	HP1b binding inh	G9a block	JMJD2A Tudor	Sfp PPTase inh	ALOX12 inh
COC(=O)c1ccc(OCC(=O)c2ccccc2OC)cc1	2%	33%	19%[12.7 µM]	-2%	6%	20µM*
CCCn1c(SCC(=O)Nc2cc(S(=O)(=O)N3CCOCC3)ccc2OC)n[nH]c1=O	-24%	-6%	3.2µM*	-6%	40µM*	-6%
CC(=O)Nc1cc(C(=O)NCc2ccccc2C)c2ccc(C)nc2c1	nt	nt	nt	nt	nt	47%
CCC1CCCCN1C(=O)COc1ccccc1NC(C)=O (stereo unspecified)	-16%	14%	45µM*	-12%	-14%	?
COc1cccc(C(=O)N2CCN(Cc3ccc4c(c3)OCO4)CC2)c1OC	79µM*	-36%	?	7.9µM*	-26%	0%
O=S(=O)(NC[C@H]1O[C@@H](CO)[C@@H](O)[C@H]1N1CCN(c2ccccn2)CC1)c1ccc(Cl)cc1	nt	nt	nt	nt	nt	18µM*
Cc1ccc(CCNS(=O)(=O)c2ccc(C)cc2)cc1	3%	51%	4%	32%	3%	-23%
S=C(c1nc2ccccc2[nH]1)N1CCOCC1	10%	?	1.6µM*	-53%	25µM*	-5%
CCOC(=O)c1c(/N=C/c2cc([N+](=O)[O-])ccc2O)sc(C)c1C	?	30%	?	-10%	40µM*	35µM*
Cc1ccc(N2CC(C(=O)Nc3nc4ccc(S(C)(=O)=O)cc4s3)CC2=O)cc1 (stereo unspecified)	?	35%	nt	-22%	45µM*	1%
